This is one part of a sample in which hits are shown more often than they occur.
Pf apPOL block = Pf-apPOL inhibitors, biochemical, fluorescence. Plasmodium falciparum apicoplast DNA polymerase (apPOL). actives 0.25% (n = 210,000). inhibition, % at 10 µM. Recombinant Pf-apPOL, molecular beacon fluorescence, 1.5 h. AID 1794808, 2022
mHTT-CaM PPI inh = mutant huntingtin-calmodulin interaction inhibitors – biochemical, AlphaScreen, primary screen. P42858. AID 1671202, 2021. AlphaScreen His-mHTT/GST-CaM binding, luminescence. actives 3.6% (n = 190,000). inhibition, % at 15 µM
Large screens that a line does not name were inactive. No stated cut-off is given here; in the data, active means inhibition above about 50%; inactive means the rest.

COCc1ccc(C(=O)Nc2ccnc3ccc(Cl)cc23)o1	none
NS(=O)(=O)c1cccc(NC(=O)c2ccc([N+](=O)[O-])cc2)c1	none
C=Cc1ccc(S(=O)(=O)N2CC(=O)N3CCc4ccc(F)cc4C3C2)cc1 (stereo not drawn)	none
COc1cccc(OC)c1C(=O)Oc1ccc2c(c1)OC(=Cc1ccncc1)C2=O	none
O=C(CN1CCN(C(=O)c2cc(-c3ccco3)[nH]n2)CC1)c1ccco1	Pf apPOL block 73.0, mHTT-CaM PPI inh 59.7
Oc1c(CN2CCCCC2)cc(Cl)c2cccnc12	mHTT-CaM PPI inh 100
CC1CCN(Cc2csc(N3CCN(C(=O)c4cccc(F)c4)CC3)n2)CC1	none
O=C(NCC#CCN1CCc2ccccc2C1)c1ccc2nsnc2c1	none
O=C(O)c1cnccc1C(=O)Nc1cccc(C(F)(F)F)c1	none
O=C(c1ccc(F)cc1)N1CCC(CCNS(=O)(=O)c2cccc3nsnc23)CC1	none
O=C1NC(c2ccccn2)Nc2sc3c(c21)CCC3 (stereo not drawn)	mHTT-CaM PPI inh 69.0
O=C(Nc1c2c(nn1-c1ccc(Oc3ccccc3)cc1)CSC2)C1CC1	mHTT-CaM PPI inh 56.0
CSCCC(NS(=O)(=O)c1cccs1)C(=O)NC1CCCCC1C (stereo not drawn)	none
O=C(c1ccc(F)cc1F)N1CCN(c2ccc(-c3cccnc3)nn2)CC1	none
COc1ccc(Nc2nnc(-c3ccc(C)c(S(N)(=O)=O)c3)c3ccccc23)cc1C(N)=O	mHTT-CaM PPI inh 54
COc1cccc(CN2CCc3nc(Nc4ccc5c(c4)OCO5)ncc3C2)c1OC	none
CSC1=NSC2=NC(=O)/C(=C\c3ccc(C)o3)C(=N)N12	none
COc1cccc2c1NC(c1ccc(Cl)cc1)C1CC=CC21 (stereo not drawn)	mHTT-CaM PPI inh 59.0
CCc1ccc(NC(=O)N2CCc3cn(CCOC)c4cccc(c34)C2)cc1	none
CN(c1cccc(F)c1)c1cc2c(c3c1ccn3C)C1CCC2O1 (stereo not drawn)	mHTT-CaM PPI inh 93
CCCCC[C@H]1CN(Cc2ccc(OC)cc2)C(=O)[C@@H]1CC(=O)NCc1ccccc1	mHTT-CaM PPI inh 53.6
COc1ccc(C)cc1NC(=O)N1CCn2cccc2C1Cc1ccccc1 (stereo not drawn)	none
COCCn1cc2c3c(cccc31)CN(C(=O)Cc1cccc(F)c1)CC2	none
O=C(NCCCN1CCOCC1)c1ccc2c(c1)ncn2-c1ccc(F)c(F)c1	none
O=C(O)c1ccc(C=Nc2ccc(N=Cc3ccc(C(=O)O)cc3)cc2)cc1	none
Fc1ccc(-c2cc3n(c2)CCn2cccc2-3)c(F)c1	mHTT-CaM PPI inh 100
CCSc1ccccc1C(=O)Oc1coc(CSc2nccn2C)cc1=O	none
O=C(Nc1nnc(C2CC(=O)N(c3ccccc3)C2)o1)c1cccc(Cl)c1 (stereo not drawn)	mHTT-CaM PPI inh 61.3
CCc1ccc(NC(=O)N2CCn3cccc3C2Cc2ccccc2)cc1 (stereo not drawn)	none
Cc1ccc(C)c(C(Nc2ccccn2)c2ccc3cccnc3c2O)c1 (stereo not drawn)	mHTT-CaM PPI inh 97.0
C#CC(C)(CC)NC(=O)c1cc2ccccc2oc1=O (stereo not drawn)	none
CCOc1c(O)ccc(/C=C2\C(=O)Nc3ccc(Br)cc32)c1[N+](=O)[O-]	mHTT-CaM PPI inh 94
CC(CS(=O)(=O)c1ccccc1)N1CCCCC1 (stereo not drawn)	none
N#Cc1c(SCC(=O)NC2CC2)sc2c(=O)[nH]c(=O)[nH]c12	none (no result: Pf apPOL block)
Cc1cc(C)n(-c2nn3c(=O)c4ccccc4nc3c3ccccc23)n1	none
CC(C)c1noc(C2CCCCN2Cc2ccc(N(C)C)cc2)n1 (stereo not drawn)	mHTT-CaM PPI inh 54
Cc1cc([N+](=O)[O-])c(N2CCOCC2)cc1NC(=O)c1cc2ccccc2o1	none
CCCCN(C)CCCNC(=O)CN1C(=O)/C(=C/c2cccc(Cl)c2)Sc2ccccc21	mHTT-CaM PPI inh 98.0
CCC(Sc1nc(=O)cc(N)n1-c1ccccc1)C(=O)Nc1nnc(C)s1 (stereo not drawn)	none
CCOc1ccc(C2=C(CN3CCOCC3)C(c3ccccc3)c3ccccc3O2)cc1 (stereo not drawn)	none
CCn1cc(C2=CCN(S(=O)(=O)c3cccc(Cl)c3)CC2)c2cccnc21	none
Oc1c(C(Nc2ccc(F)cc2)c2ccncc2)ccc2cccnc12 (stereo not drawn)	mHTT-CaM PPI inh 100
Cc1cc(Br)cc2c1N(C)C(=O)/C2=C1/SC(=Nc2ccc(F)cc2)NC1=O	none
O=C(Cc1ccccc1F)N1CCCn2nc(-c3cccs3)cc2C1	none
c1ccc(N2N=C3N(c4ccccc4)C2N3c2ccccc2)cc1	mHTT-CaM PPI inh 77 (no result: Pf apPOL block)
Cc1ccc(C2=N/C(=C\c3cccc(C)c3)C(=O)O2)cc1	none
O=C(Cn1nc(-c2ccc(Cl)cc2)c2ccccc2c1=O)Nc1ccc(F)cc1	none
CCOc1ccc(CN2CCc3nc(Nc4cccc(OC)c4)ncc3C2)cc1	none
COCCNC(=O)C1(C)CCC(=O)N1Cc1cccs1 (stereo not drawn)	none
COc1ccccc1N1CCN(C(=O)c2ccc(CSc3ccccc3)cc2)CC1	mHTT-CaM PPI inh 68
FC(F)(F)c1cccc(C2CN(Cc3cccs3)CC2CN2CCOCC2)c1 (stereo not drawn)	none
COc1ccc(S(=O)(=O)N=C2C(C)=CC(=O)C(S(=O)(=O)c3ccccc3)=C2C)cc1	none
COc1cc(/C=C2\C(=O)ON=C2C)cc(Br)c1OCc1ccc(F)cc1	none
CCOc1cc2c(c([N+](=O)[O-])c1)NC(c1ccccc1F)C1CC=CC21 (stereo not drawn)	mHTT-CaM PPI inh 95
O=C(c1cc([N+](=O)[O-])ccc1N1CCCC1)N1CCOCC1	none
CCN1CCN(C(=O)c2cccc(Br)c2)CC1	none
O=C(NCCc1nnc2ccc(SCc3ccccn3)nn12)c1ccccc1	none
N#CC1=C(N)C(C#N)(C#N)C(c2cccnc2)C2CCCC=C12 (stereo not drawn)	none
COc1ccc(-c2cn3c(n2)c(=C2CCCN2)c(=O)n3-c2ccccc2)cc1	mHTT-CaM PPI inh 63.0
COc1ccc(OC)c(/C=C2/SC(=Nc3ccccc3)NC2=O)c1	none
Cc1sc2ccn(Cc3ccc(F)cc3)c(=O)c2c1C(=O)N1CCCC(C)C1 (stereo not drawn)	mHTT-CaM PPI inh 66
COc1ccc(OCc2noc(CNC(=O)CCC(=O)c3ccccc3)n2)cc1	none
COc1ccc(C2/C=C\C(c3ccc(OC)cc3)N(Cc3ccc(F)cc3)C(=O)C(=O)N2Cc2ccc(F)cc2)cc1 (stereo not drawn)	none
COc1ccccc1/C=C1\C(=O)Nc2ccc(F)cc21	none
Cc1nc(SCC(=O)Nc2cccc(C(=O)O)c2)c(C#N)c(C)c1C	none
Cc1ccc(NC(=O)C2CCCN(C(=O)c3ccccc3F)C2)c(C)c1 (stereo not drawn)	none
Cc1ccc2[nH]c3c(c2c1)CCCC3NC(N)=O (stereo not drawn)	none
COc1ccc(C(=O)N=C2C=C(C)C(=O)C(C)=C2)cc1	none
Cc1cccc(CNC(=O)c2ccc3c(c2)n(C)c(=O)c2ccnn23)c1	mHTT-CaM PPI inh 57.5
C[C@H]1C(c2ccc(F)cc2)=NN(c2ccccc2)[C@@H]1CO	none
O=[N+]([O-])c1cccc2c1NC(c1ccc(F)cc1)C1CC=CC21 (stereo not drawn)	mHTT-CaM PPI inh 83.0
Cc1nc2c(oc3nc(-c4ccco4)c4c(c32)CC(C)(C)OC4)c(-c2ccccc2)c1C(=O)O	none
COc1ccc(NC(=O)C2CN(S(=O)(=O)C3CC3)CC23CCCCC3)cc1 (stereo not drawn)	mHTT-CaM PPI inh 57.9
COc1ccc(C(=O)N2CCC(n3c(-c4ccco4)nc4cccnc43)C2)cc1 (stereo not drawn)	none
O=C1C(Nc2cccc(C(F)(F)F)c2)=C(n2nnc3ccccc32)C(=O)c2ccccc21	none
O=C(c1ccc([N+](=O)[O-])cc1Cl)N1CCCC1	none

Screening results as filed in PubChem BioAssay.
